Rows were chosen to be rich in hits. Some 15% of all compounds tested hit in one or more screens of this group.
ELG1 repair inh: ELG1-dependent DNA repair inhibition | HEK293T ELG1-luciferase reporter, luminescence, 16 h; DNA damage induced by 5-fluorouridine | Potency, µM (titrated, usually from 46.1 µM), without a hit: at the top dose activity change, negative = inhibition, usual class: inhibitors | 2.3% of 330,000 active | AID 504467; further: nearly all actives have a fitted effect of over 55% in size
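Luminescence from the luciferase reporter, measured 30 min after ONE-Glo reagent at room temperature, was the read-out. Beforehand, 2,000 cells per well were exposed for 16 hr at 37 °C to 5-fluorouridine together with compound or vehicle.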
RORg inh: inhibitors of mouse ROR gamma transcriptional activity; P51450; Drosophila S2 Gal4-RORgamma UAS-luciferase reporter, 20 h; Potency, µM (titrated, usually from 53.6 µM), inactives show top-dose activity change, negative = inhibition, most hits filed as inhibitors; 5.4% of 310,000 active; AID 2551; further: nearly all actives have a fitted effect of over 60% in size
Target sequence (P51450 whole entry, looked up, the tested form may be a part): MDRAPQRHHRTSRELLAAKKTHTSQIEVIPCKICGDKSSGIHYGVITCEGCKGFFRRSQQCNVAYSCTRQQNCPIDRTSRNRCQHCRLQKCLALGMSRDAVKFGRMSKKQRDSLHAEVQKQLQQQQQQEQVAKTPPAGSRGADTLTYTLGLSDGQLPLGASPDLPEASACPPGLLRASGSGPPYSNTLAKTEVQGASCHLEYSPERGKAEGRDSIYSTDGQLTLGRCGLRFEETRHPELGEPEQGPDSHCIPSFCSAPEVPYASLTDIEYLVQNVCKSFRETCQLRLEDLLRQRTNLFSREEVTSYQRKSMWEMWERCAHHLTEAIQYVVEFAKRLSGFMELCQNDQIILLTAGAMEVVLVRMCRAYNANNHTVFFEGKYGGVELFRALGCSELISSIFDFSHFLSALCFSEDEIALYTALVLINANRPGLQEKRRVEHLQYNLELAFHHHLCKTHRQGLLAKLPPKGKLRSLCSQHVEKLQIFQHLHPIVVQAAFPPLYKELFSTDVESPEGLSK
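Drosophila Schneider cells stably carrying a metallothionein-driven Gal4 DBD–ROR gamma fusion and a UAS-Photinus luciferase reporter were exposed to compound for 1 hr, then induced with copper sulfate (700 uM final) for 20 hr at ambient temperature before luminescence reading.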
Gal4-VP16 FLuc: inhibits Gal4-VP16 luciferase reporter, ROR gamma counter-screen. Drosophila S2 Gal4-VP16 UAS-luciferase, luminescence, 20 h. Potency, µM (top dose mostly 53.6 µM), inactives show at the top dose activity, negative = inhibition, usual class: inhibitors. 3.5% of 310,000 active;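 further: Gal4-VP16 expression switched on by copper sulfate through the metallothionein promoter; nearly all actives have a fitted effect of over 50% in size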
TDP1 cell noCPT: qHTS for Inhibitors of human tyrosyl-DNA phosphodiesterase 1 (TDP1): qHTS in cells in absence of CPT; DT40 Tdp1-/- hTDP1 cells, no CPT, ATP luminescence, 48 h; Potency, µM (series often up to 46.2 µM), for inactives: top-dose activity change, negative = growth inhibition, most hits filed as inhibitors; 15% of 420,000 active; AID 686978, 2013; further: nearly all actives have a fitted effect of over 55% in size
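Cells were dispensed at 400 per well, compounds added by pin tool, plates incubated ≥48 hr at 37 °C, then CellTiter-Glo added for 30 min at room temperature before luminescence reading. Line: DT40 Tdp1-/- complemented with hTDP1; camptothecin omitted.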
DT40 TDP1 CPT: DT40-hTDP1 cell growth loss with CPT | AID 686979 | chicken DT40 Tdp1-/-;hTDP1 cells + 20 nM CPT, ATP luminescence, 48 h | Potency, µM (series often up to 46.2 µM), for inactives: at the top dose activity change, negative = growth inhibition, most hits filed as inhibitors | 12% of 420,000 active; further: nearly all actives have a fitted effect of over 55% in size
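Chicken DT40 Tdp1-/- cells stably complemented with human TDP1 were seeded at 400 cells/well in medium containing 20 nM camptothecin, exposed to pin-transferred compounds, and grown at 37 °C for at least 48 hr. Viability was read as ATP luminescence.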
12-LOX inh: blocks human arachidonate 12S-lipoxygenase | purified 12hLO, xylenol orange hydroperoxide absorbance | Potency, µM (top dose mostly 108 µM), inactives show at the highest dose activity change, negative = inhibition, usual class: inhibitors | 1.1% of 580,000 active | AID 1671190
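Purified human 12hLO at 150 nM in 25 mM Hepes, 0.01% Triton X-100, pH 7.0, preincubated 15 min at room temperature with compound. Reaction started with 40 uM arachidonic acid, 30 min at room temperature. Hydroperoxide measured by Fe-xylenol orange, 573/405 nm absorbance ratio.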
* = called active by the depositor; ? = inconclusive; · = not tested or not shown; [ ] = another dose, or the depositor's remark. The call rests on the fitted dose curve; in most records, active means well fitted curve in the direction sought with a large enough effect; inconclusive means small, poorly fitted or top-dose-only effect, or another doubt; inactive means no such curve, though single readings can be large; an effect the other way counts as inactive or inconclusive. On the % scale 0 is the no-effect control and ±100 the full control effect; potency means the concentration at half of the fitted maximal effect.

SMILES	ELG1 repair inh	RORg inh	Gal4-VP16 FLuc	TDP1 cell noCPT	DT40 TDP1 CPT	12-LOX inh
Cc1c(S(=O)(=O)c2ccccc2)c(NC(=O)C(C)C)n(C(C)C)c1C	·	·	·	·	·	-5%
CCOc1ccc(NS(=O)(=O)c2ccc3[nH]cc(C(=O)NCc4ccccc4)c(=O)c3c2)cc1	·	·	·	?	-27%	?
O=C(O)C1CCCN(S(=O)(=O)c2cccs2)C1 (stereo not drawn)	-5%	-6%	-2%	-1%	3%	9%
O=C(Nc1ccccc1)c1cc(C2CCCCN2C(=O)c2ccccc2)on1 (stereo not drawn)	·	·	·	?	21µM*	?
Cc1ccc(S(=O)(=O)c2c(C)cc(C)nc2Oc2cccc(C)c2C)cc1	-3%	?	9%	18µM*	?	4%
C=CCCC(CN1CCCC1)Oc1ccc(C(=O)N2CCCC2)cn1 (stereo not drawn)	·	·	·	·	·	17%
Oc1ccc(-c2csc(Nc3ccccn3)n2)cc1O	?	5.6µM*	6.3µM*	2.6µM*	5.2µM*	20µM*
N#CC1=C(N)n2c(s/c(=C\c3ccco3)c2=O)=C(C#N)C1c1ccco1 (stereo not drawn)	3%	-21%	-14%	?	?	13µM*
CCCOc1ccccc1C(=O)N1CCC(c2nc3ccccc3s2)CC1	·	·	·	10µM*	23µM*	?
Nc1nonc1-c1nc2ccccc2n1CC(=O)N1CCN(c2ccc(F)cc2)CC1	-25%	5%	10%	13µM*	?	8%
Cc1ccccc1NC(=O)c1cc(S(=O)(=O)c2ccccc2)ccc1Cl	-22%	11%	1%	?	?	348%
CCc1ccc(NC(=O)c2cc(S(=O)(=O)N3CCCC3)ccc2F)cc1	·	·	·	12µM*	15µM*	3%
COc1ccc2nc(N=Nc3ccc(O)c4ccccc34)sc2c1	?	1.6µM*	5µM*	1.3µM*	1.3µM*	-14%
CC(C)C(=O)Nc1ccc(NC(=S)NC(=O)c2ccc([N+](=O)[O-])cc2)cc1	-11%	10µM*	0%	-17%	?	-10%
CCOCC(=O)Nc1nc2ccc(C)cc2s1	?	-39%	-29%	?	-22%	?
Cc1cc(C(=O)COC(=O)c2ccccc2O)c(C)n1Cc1cccs1	?	3.5µM*	7.1µM*	15µM*	?	0%
COCCCNc1oc(-c2ccc(COc3ccc(Cl)cc3)o2)nc1C#N	·	·	·	?	16µM*	-12%
Cc1noc(C)c1[S+](=O)([O-])N1CCC2OCCN(Cc3ccccc3)C(=O)C2C1 (stereo not drawn)	·	·	·	·	·	100µM*
O=C(NC(Nc1cc(C(F)(F)F)ccc1Cl)C(=O)c1ccccc1)c1ccccc1 (stereo not drawn)	12%	-27%	-7%	21µM*	?	1%
Cc1ccc(-n2c(N)c(C#N)c(-c3ccccc3)c(C#N)c2=O)cc1	17%	1%	-6%	-24%	-1%	0%
O=C([C@@H]1C[C@H](Oc2cccnc2)CN1)N1CCOCC1	·	·	·	·	·	-2%
COc1ccc(N2CCN(C(=O)CC(C)S(=O)(=O)c3ccc4c(c3)NC(=O)CO4)CC2)cc1 (stereo not drawn)	13µM*	?	-27%	13µM*	15µM*	2%
CCCCN(Cc1cc2ccccc2[nH]c1=O)S(=O)(=O)c1ccc(Cl)cc1	·	·	·	·	·	-27%
COC(=O)N1CCC2(CCN(Cc3ccc(C#N)cc3)CC2)CC1	·	?	-27%	?	1.6µM*	6%[57.4 µM]
Cc1ccnc(Nc2nc(-c3ccc(O)cc3O)cs2)c1	0%	0.71µM*	2.2µM*	3%	?	9%
SMILES	ELG1 repair inh	RORg inh	Gal4-VP16 FLuc	TDP1 cell noCPT	DT40 TDP1 CPT	12-LOX inh
O=C(Nc1ccn(CCCN2CCN(c3ccccc3)CC2)c(=O)n1)OCc1ccccc1	·	·	·	15µM*	?	?
CC(=O)c1ccc(NC(=O)C2CC(=O)N(C(C)(C)C)C2)cc1 (stereo not drawn)	·	·	·	·	·	-28%
CCn1cc(CN2CCC3(CC2)CN(C)CC3COC)cn1 (stereo not drawn)	·	·	·	·	·	95%
Cc1ccc2c(c1)c1c(c(=O)n(-c3ccccc3C)c(=O)n1CC(=O)N1CCCC1)n2C	·	·	·	?	?	-1%
Cc1nc(N2CCN(Cc3nc4ccccc4[nH]3)CC2)c2oc3ccccc3c2n1	?	17%	-10%	18µM*	?	21%
CC12CCC(C(=O)O/N=C3\CC4CCC3(C)C4(C)C)(CC1=O)C2(C)C (stereo not drawn)	·	·	·	·	·	5%
COc1cc(C(=O)CC2(O)C(=O)N(Cc3ccccc3Cl)c3ccccc32)cc(OC)c1OC (stereo not drawn)	·	·	·	5.2µM*	5.8µM*	-7%
Cn1c(=O)c2c(nc(NCCCN3CCOCC3)n2Cc2ccccc2)n(C)c1=O	·	·	·	·	·	-7%
COc1ccc(Nc2nc(N3CCOCC3)nc(N3CCOCC3)n2)cc1Cl	5.6µM*	?	-20%	21µM*	?	0%
COc1cccc(N/C(=N/C(=S)Nc2ccc(C)cc2C)Nc2nc(C)cc(C)n2)c1	26µM*	1.3µM*	3.2µM*	18µM*	?	0%
COCCCNC(=S)NNC(=O)Cn1nc(C)c(Br)c1C	4%	3.2µM*	11µM*	-4%	2%	-2%
CCCNC(=O)CCCNC(=O)c1ccc(Cl)cc1	·	·	·	·	·	-1%
COc1ccc(Cl)cc1NC(=O)CSc1nc(N2CCCCC2)nc(N2CCCCC2)n1	-2%	10%	-5%	16µM*	?	0%
Cc1ccc(Nc2nnc(SCC(=O)c3ccc(O)cc3O)s2)cc1	-19%	-18%	-2%	?	-29%	45µM*
CCOC(=O)c1nc2ccccc2nc1N1CCN(C(=O)c2ccc(C)cc2)CC1	·	·	·	·	·	-6%
O=S(=O)(c1ccccc1F)N1CCN(c2nc(-c3cccs3)nc3ccccc23)CC1	·	·	·	11µM*	?	-16%
NS(=O)(=O)c1ccc(Cc2ncc(C(F)(F)F)cc2Cl)s1	-7%	-18%	21%	?	?	-17%
